According to PubChem BioAssay (Tox21):
Records with an inconclusive call do not appear. Entries that show only a call come without a potency. Unmarked numbers belong to inactive results. Calls of active or inactive are those of the source. The call rests on the fitted dose curve.

assay: cAMP Responsive Elements (CRE) small molecule agonists, cell-based qHTS assay (AID 1963590); conditions: CRE-bla HEK293T, beta-lactamase FRET ratio, 3 h; series mostly up to 92.4 µM; activation: at the top concentration
From the text: U.S. Tox21 Program National Center for Advancing Translational Sciences [NCATS] Division of Preclinical Innovation [DPI] U.S. Environmental Protection Agency [EPA] National Institutes of Environmental Health Sciences [NIEHS] National Toxicology Program [NTP] U.S. Food and Drug Administration [FDA] Tox21 Assay Overview: CREB (cyclic-AMP Responsive Element Binding Protein) is a cellular transcription factor. It binds to certain DNA sequences called cAMP Responsive Elements (CRE) and regulates the transcription of the genes. […] This cell line can be used to find agonists/antagonists of the cyclic AMP signaling pathway. The activation of the report gene under culture conditions can be detected by fluorescence intensity. This cell line has been used to screen the Tox21 10K compound library to identify agonists that induce oxidative stress.
Tox21 Assay Protocol Summary: CRE-bla Hek 293T cells were suspended in assay medium (DMEM containing 10% dialyzed FBS, 0.1 mM NEAA, 1 mM sodium pyruvate and 25 mM HEPES) and dispensed at 2,000 cells/5 uL /well into 1536-well black wall/clear bottom plates using a Multidrop Combi (ThermoFisher Scientific, Waltham, MA) dispenser. After the assay plates were incubated at 37 C/5% CO2 for 18 hrs, 23 nL of compounds dissolved in DMSO, positive controls or DMSO only was transferred to the assay plate by a pintool workstation (Kalypsys, San Diego, CA). After the plates were incubated at 37 C/5% CO2 for 3 hrs, 1 uL of LiveBLAzer B/G FRET substrate (Invitrogen, Carlsbad, CA) was added to each well using Bioraptr Flying Reagent Dispenser (FRD, Aurora Discovery, San Diego, CA). The plates were incubated at room temperature for 2 h.

| SMILES | Potency | activation |
| --- | --- | --- |
| C1=Cc2cccc3cccc1c23 | inactive |  |
| Clc1cccc(C(Cl)(Cl)Cl)n1 | inactive |  |
| NC(=O)OCCCc1ccccc1 |  | 0.747% [at 42.5 µM] |
| CC(C)=CC1C(C(=O)OCc2cccc(Oc3ccccc3)c2)C1(C)C (stereo not given) | inactive |  |
| Cc1ccc(N=C=O)cc1N=C=O | inactive |  |
| COC[C@@H](NC(C)=O)C(=O)NCc1ccccc1 |  | 0.0386% [at 42.5 µM] |
| OCCSCSCCO |  | 0.6% |
| CCC(=O)O[C@@H]1C=C2CCC3C(CCC4(C)C3CC[C@@H]4OC(=O)CC)C2CC1 (stereo not given in full) |  | -0.142% [at 42.5 µM] |
| CC12CC1(C)C(=O)N(c1cc(Cl)cc(Cl)c1)C2=O (stereo not given) | inactive |  |
| O=P(OCCCl)(OCCCl)OCCCl |  | 1.15% |
| COP(N)(=O)SC (stereo not given) | inactive |  |
| O=C(O)C(Cl)(Cl)Br |  | -0.481% |
| Clc1cccc(Cl)c1 | inactive |  |
| O=[N+]([O-])c1ccc([As](=O)(O)O)cc1 | inactive |  |
| Cl/C=C/Cl | inactive |  |
| C[N+](C)(C)CC(=O)[O-] | inactive |  |
| CC(C)N1C(=O)c2ccccc2NS1(=O)=O | inactive |  |
| Clc1nc(Cl)nc(Cl)n1 | inactive |  |
| C=C(C)C#N | inactive |  |
| CCCCOCCOP(=O)(OCCOCCCC)OCCOCCCC |  | 9% |

| SMILES | Potency | activation |
| --- | --- | --- |
| O=C1CCCO1 | inactive |  |
| COC(=O)c1ccccc1N | inactive |  |
| CCc1cccc(C)c1N(C(=O)CCl)C(C)COC (stereo not given) |  | -0.029% |
| Nc1ncn[nH]1 | inactive |  |
| CC(=O)O | inactive |  |
| CCN(CC)C(=O)SCc1ccc(Cl)cc1 | inactive |  |
| C=CCc1ccc2c(c1)OCO2 | inactive |  |
| Nc1ccc(-c2ccccc2)cc1 |  | 7.99% |
| Brc1c(Br)c(Br)c(Oc2c(Br)c(Br)c(Br)c(Br)c2Br)c(Br)c1Br |  | 0.588% [at 19 µM] |
| CCN(N=O)C(N)=O | inactive |  |
| CCCBr |  | 1.17% |
| Cc1ccc2cc(C)ccc2c1 |  | 0.273% |
| N#CCNCC#N |  | 0.363% |
| CCC(=O)OC1(c2ccccc2)CCN(C)CC1 |  | -1.49% |
| O=S(=O)(O)C(F)(F)C(F)(F)C(F)(F)C(F)(F)C(F)(F)C(F)(F)F |  | -1.14% |
| [CH3][Sn]([CH3])([Cl])[Cl] |  | 0.973% |
| CC1(C)C(=O)NC(=O)NC1=O |  | -1.99% |
| Clc1ccc(C2(Cn3cncn3)OCCO2)c(Cl)c1 |  | 0.586% |
| CCOC(=O)N(C)N=O |  | 0.542% |
| CS(=O)(=O)Cl |  | -1.06% |
